# Hits are enriched below; roughly 4.6% of the tested compounds scored in any of these assays.
# TRb-SRC2 inh – qHTS for Inhibitors of the Interaction of Thyroid Hormone Receptor and Steroid Receptor Coregulator 2; Thyroid hormone receptor beta (Homo sapiens), P10828; TRbeta-SRC2 peptide binding, fluorescence polarization; receptor liganded with 1 µM T3; Potency, µM (top dose mostly 106 µM), for inactives: at the highest dose activity change, negative = inhibition, usual class: inhibitors; hit rate 0.065% among 280,000;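 note: potency is the fitted concentration of half-maximal effect; plate controls were bound peptide for no effect and peptide without receptor for full effect; nearly all actives have a fitted effect of over 50% in size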
# Target sequence (P10828 whole entry, looked up): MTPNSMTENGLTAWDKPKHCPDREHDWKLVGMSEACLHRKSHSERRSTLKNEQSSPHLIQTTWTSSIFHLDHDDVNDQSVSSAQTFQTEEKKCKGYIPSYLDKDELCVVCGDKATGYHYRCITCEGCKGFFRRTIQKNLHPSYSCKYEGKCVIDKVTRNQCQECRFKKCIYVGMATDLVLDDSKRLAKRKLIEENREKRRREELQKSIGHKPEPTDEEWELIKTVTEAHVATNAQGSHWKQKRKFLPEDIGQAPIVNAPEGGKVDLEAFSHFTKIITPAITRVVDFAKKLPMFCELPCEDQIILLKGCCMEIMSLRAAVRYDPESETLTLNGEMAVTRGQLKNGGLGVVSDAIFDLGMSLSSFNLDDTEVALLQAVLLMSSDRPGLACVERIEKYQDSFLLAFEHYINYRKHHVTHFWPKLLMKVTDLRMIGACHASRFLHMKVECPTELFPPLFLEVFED
#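 Binding of a 20-amino-acid Texas Red SRC2 peptide (20 nM) to TRb ligand-binding domain (0.6 uM) with agonist T3 at 1 uM was followed by fluorescence polarization after a 5 hr room-temperature incubation.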
# Tau fluor cs – Counterscreen qHTS for Inhibitors of Tau Fibril Formation, Fluorescence Polarization; tau K18 P301L Alexa594 fluorescence, heparin fibrillization; Potency, µM (series often up to 57.7 µM), for inactives: top-dose activity change, negative = decrease; hit rate 0.93% among 280,000; note: potency is the fitted concentration of half-maximal effect; nearly all actives have a fitted effect of over 55% in size
#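 Human K18 P301L tau (15 uM unlabeled plus 0.24 uM Alexa 594-labeled, final) in 100 mM sodium acetate pH 7 was mixed with compound and 20 uM heparin and incubated 6 hr at 37 C.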
# TexasRed fluor – Total Fluorescence Counterscreen for Inhibitors of the Interaction of Thyroid Hormone Receptor and Steroid Receptor Coregulator 2; TRb/SRC2 Texas Red total fluorescence interference; Potency, µM (doses to about 106 µM), for the others: at the top dose fluorescence change, negative = quenching; hit rate 0.29% among 280,000; active = well fitted curve in either direction with a large enough effect; inconclusive = small, poorly fitted or top-dose-only effect; note: potency is the fitted concentration of half-maximal effect
#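 Human TRb ligand-binding domain at 0.6 uM with 20 nM Texas Red SRC2 peptide in Tris buffer containing 1 uM T3 and 5% DMSO, incubated with compound 5 h at ambient temperature. Total fluorescence (555/632 nm) calculated as parallel + 2 × perpendicular.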
# PNC inhibitor – High Content Assay for Compounds that inhibit the Assembly of the Perinucleolar Compartment | PC3M PTB-GFP, PNC prevalence imaging, 16 h; hits give low values | AID 2417, 2010 | hit rate 3.1% among 140,000 | activity change (PNC), negative = inhibition, % at 10 µM;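 active = readout at or below -70, meaning at least 70% loss of cells showing the perinucleolar compartment, a nuclear body marking cancer cells; inconclusive = readout between -30 and a set limit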;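 note: plate controls were DMSO wells for no effect and camptothecin positive control wells for full effect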
#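 Read-out is percentage of cells bearing a perinucleolar compartment, from automated 20x imaging of fixed, Hoechst-stained PC3M PTB-GFP cells. Cells were seeded 4 h, then exposed 16 h to compound (23 nl of library stock) in duplicate plates.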
# Tau ThT inhib – qHTS for Inhibitors of Tau Fibril Formation, Thioflavin T Binding; Microtubule-associated protein tau (Homo sapiens), P10636; recombinant tau K18 P301L, heparin-induced fibrillization, ThT fluorescence; Potency, µM (series often up to 57.4 µM), for inactives: top-dose activity, negative = inhibition, actives largely listed as inhibitors; hit rate 2.1% among 270,000; AID 1460, 2008; note: potency is the fitted concentration of half-maximal effect; nearly all actives have a fitted effect of over 55% in size
# Target sequence (P10636 561-689 P618L limits assumed): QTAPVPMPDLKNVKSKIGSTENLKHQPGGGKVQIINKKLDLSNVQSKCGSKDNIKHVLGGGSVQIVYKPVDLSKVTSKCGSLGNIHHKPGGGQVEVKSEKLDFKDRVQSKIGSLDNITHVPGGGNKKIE
#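 Fibril formation assay: tau K18 P301L at 15 uM with trace Alexa 594 label, heparin inducer 20 uM, pH 7 sodium acetate buffer, 37 C for 6 hr; endpoint ThT signal.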
# Tau FP inhib – qHTS for Inhibitors of Tau Fibril Formation, Fluorescence Polarization; Microtubule-associated protein tau (Homo sapiens), P10636; K18 P301L tau heparin fibrillization, Alexa594 FP, 6 h; Potency, µM (top dose mostly 57.7 µM), without a hit: at the top dose activity, negative = inhibition, usual class: inhibitors; hit rate 0.39% among 280,000; note: potency is the fitted concentration of half-maximal effect; nearly all actives have a fitted effect of over 55% in size
#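 Heparin (20 uM) drove fibril formation of recombinant tau K18 P301L, 15 uM unlabeled with 0.24 uM Alexa 594 label, for 6 hr at 37 C in 100 mM sodium acetate pH 7. Fluorescence polarization (555/632 nm) read 1 hr after 30 uM ThT.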
# * hit, by the source's call; ? = inconclusive; / = not tested or not shown; [ ] = remark or other dose. Unless noted, calls come from the whole dose curve; as a rule, active = well fitted curve in the direction sought with a large enough effect; inconclusive = small, poorly fitted or top-dose-only effect, or another doubt; inactive = no such curve, though single readings can be large; an effect the other way counts as inactive or inconclusive. Unless noted, % is set by controls: 0 for no effect and ±100 for the full control effect.
SMILES,TRb-SRC2 inh,Tau fluor cs,TexasRed fluor,PNC inhibitor,Tau ThT inhib,Tau FP inhib
Cc1cc(N/N=C/c2ccc(N(C)C)cc2)nc(NCc2ccccc2)n1,2%,7.9µM*[quencher],-5%,/,4µM*,4%
CCc1ccc(Nc2cc(C(=O)NCCCN(C)c3ccccc3)c3ccccc3n2)cc1,-9%,?,-4%,/,-8%,1%
CCOC(=O)N1CCN(C(=O)C2CCN(CC3CCCCC3)CC2)CC1,6%,-1%,-3%,-114*,-4%,-2%
Cc1ccc(C2CC(c3ccccc3)=NN2C(=O)CSc2nnc(-c3ccc(Cl)cc3)o2)o1 (stereo not given),-10%,-1%,0%,-9,-2%,0%
COc1ccc(Cl)cc1N(CC(=O)Nc1ccccc1C(=O)NCc1ccco1)S(C)(=O)=O,2%,-12%,-10%,-19,0%,8%
O=C(N/N=C/c1ccc([N+](=O)[O-])cc1)c1cccs1,-7%,?,-1%,/,?,12%
COc1cccc(-c2nc(-c3ccccn3)no2)c1OC,-8%,-6%,-5%,-84*,?,0%
Cc1cc(NCCN(C)C)n2nc(-c3cccs3)cc2n1,-6%,-13%,-3%,-89*,-10%,2%
O=C(CN1C(=O)COc2ccc(S(=O)(=O)N3CCCCCC3)cc21)N1CCN(c2ccccc2F)CC1,0%,-3%,-2%,/,-8%,-7%
Cc1ccc(CNC(=O)c2cccc(N3CCCS3(=O)=O)c2)cc1,4%,5%,-1%,/,18%,11%
O=C(NCc1cccc(C(F)(F)F)c1)c1cc(Cl)ccc1Cl,1%,-4%,0%,-108*,5%,4%
CC1CCN(c2ccc(/C=N\Nc3nncn3N)cc2[N+](=O)[O-])CC1,-1%,-29%,1%,-116*,10µM*,-3%
COc1cc(/C=C2\SC(=S)N(NC(=O)c3cccnc3)C2=O)ccc1O,?,-10%,?,/,/,3%
O=[N+]([O-])c1cc(/C=N/O)ccc1N1CCCC1,-1%,-9%,-7%,/,?,-3%
Cc1ccc(S(=O)(=O)N(CC(=O)NCc2cccnc2)C2CCCCC2)cc1,-7%,7%,-4%,/,5%,-1%
O=[N+]([O-])c1cccc(/C=N\N2CCN(c3ccc(Cl)cc3)CC2)c1,0%,-12%,-3%,21,?,4%
COC(=O)c1cc(OC)c(OC)cc1NC(=S)Nc1cccc(C(C)=O)c1,3%,-19%,-5%,5,-5%,-9%
CCCCOc1ccc(C(=O)N2CCCC2C(=O)O)cc1 (stereo not given),-4%,3%,-6%,-100*,-3%,-1%
CCOc1ccc(Nc2nc3ccccc3n3cnnc23)cc1,4%,?,-9%,/,?,12%
COc1ccc(C2=CC(=O)C=CC2=O)cc1,0%,?,-2%,/,14µM*,35µM*
COc1cc(-c2nc3ccccn3c2/N=C/c2cc(OC)c(O)cc2Cl)ccc1O,-5%,?,-1%,/,14µM*,?
CCCCn1c(NC(=O)c2ccccc2Cl)c(C#N)c2nc3ccccc3nc21,?,-20%,-9%,17,?,-11%
COc1cc2c(C(=O)NCc3ccc4c(c3)OCO4)cn(CC(C)C)c(=O)c2cc1OC,0%,-5%,-1%,-113*,5%,-13%
Cc1ccc(-n2c(C)cc(=O)cc2C)c(C)c1,-18%,-4%,-2%,10,-8%,16%
O=c1c2ccccc2sn1-c1ccccc1,-11%,-30%,-2%,-12,11µM*,?
SMILES,TRb-SRC2 inh,Tau fluor cs,TexasRed fluor,PNC inhibitor,Tau ThT inhib,Tau FP inhib
CCOC(=O)N1CCc2c(sc(NCc3cc(OC)ccc3OC)c2C(=O)Nc2cc(OC)ccc2OC)C1,-21%,?,398µM*[quencher],/,?,2%
COCCCNC(=O)/C(C#N)=C/c1ccc(OCC(=O)O)c(OC)c1,0%,-16%,-2%,5,-18%,3%
CC1=NN(c2ccc(C)c(C)c2)C(=O)/C1=C\C=C\c1ccc([N+](=O)[O-])o1,3%,?,-20%,/,25µM*,?
O=S(=O)(c1ccccc1)c1ccccc1/C=N\O,5%,0%,6%,-96*,8%,5%
Cc1c(C(=O)O)cccc1-c1ccc(/C=N/Nc2ccc(Br)cc2)o1,1%,?,-7%,2,11µM*,-12%
O=C1CCC/C1=C/Nc1ccc(Cl)cc1,4%,-12%,-2%,/,-13%,10%
CC(C)(C)OC(=O)N1CC=C2C(C#N)=C(N)C(C#N)(C#N)C(c3cccs3)C2C1 (stereo not given),-2%,-16%,1%,3,?,?
CCOc1ccc(CC2S/C(=N/N=C/c3ccco3)NC2=O)cc1 (stereo not given),3%,-5%,-1%,/,2%,-5%
CN(CC(=O)N1CCc2ccccc21)S(=O)(=O)c1cccs1,0%,-10%,-5%,1,-6%,3%
Cc1cccc(NC(=O)CCS(=O)(=O)c2cccc3nsnc23)c1C,1%,-22%,0%,40,20µM*,?
NS(=O)(=O)c1ccc(N=NN2CCCCC2)cc1,4%,-7%,-2%,/,-14%,4%
CCOc1cc(CNc2ccccc2)cc(Br)c1OCc1ccc(F)cc1,-15%,?,1%,?,-12%,6%
N#CC1=C(N)OC2=C(CCc3ccccc32)C1c1ccccc1 (stereo not given),-3%,?,-4%,-83*,?,-12%
CCCCC(=O)N/N=C/c1ccc(-c2ccc([N+](=O)[O-])cc2)o1,-5%,?,-3%,/,4.5µM*,9%
CC1(OC(=O)C2CCCC2)C(=O)C=C2C=C3CCCCN3C=C2C1=O (stereo not given),1%[11.2 µM],-7%[11.6 µM],0%[11.2 µM],/,?,2%[11.6 µM]
CCOc1ccc(/C=N/Nc2ccccn2)cc1OC,-1%,-14%,1%,/,?,5%
COc1ccccc1OCC(=O)Nc1ccc(S(=O)(=O)N2CCCCCC2)cc1,11%,?,1%,44,-9%,0%

# Compound activity from PubChem BioAssay.
